By inhibition is commonly meant the drop in the measured response relative to a control, in per cent.

Among the data in PubChem BioAssay are growth inhibition, inhibition and outcome values, retold here.

The nature of assay [1]: antimalarial activity against Dd2 strain (AID 2302;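 active = growth inhibition above 50% at the single 2 µM test dose, taken to imply half-maximal potency below 2 µM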;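 note: 0% = DMSO untreated growth and 100% = chloroquine plus artemisinin killed control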). The settings on record: P. falciparum Dd2 in RBCs, LDH growth readout, 72 h; at 2 µM; stronger effect = higher value.
A short description of assay [2]: HepG2 cytotoxicity, primary screen, cytotoxicity control for P. falciparum antimalarial project, cell-based, ATP luminescence (AID 2303;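 active = inhibition above 50%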;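 note: 0% = DMSO wells and 100% = digitonin-killed cells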). Particulars: HepG2 viability, 24-48 h, at 10 µM, stronger effect = higher value.
Assay [3] addresses L-lactate dehydrogenase (Plasmodium falciparum (isolate CDC / Honduras)) (UniProt Q27743). In words: PfLDH activity inhibition – cell lysate, 3D7 strain, counter-screen for P. falciparum growth inhibition project (AID 2304).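 Note: 0% = vehicle and 100% = reference inhibitor.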 The settings on record: P. falciparum 3D7 crude extract, LDH APAD/NBT absorbance; at 2 µM; stronger effect = higher value. Background: A counterscreen serves to expose hits that act by an unwanted route or on another target.

Assay [4] can be described thus: inhibition of 3D7 malaria parasite growth – strain 3D7 (AID 2306).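 Note: 0% = DMSO wells and 100% = chloroquine plus artemisinin control wells.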 The settings on record: P. falciparum 3D7 erythrocytic growth, LDH absorbance, 72 h; at 2 µM; stronger effect = higher value.
The target in assay [5] is Calcium-dependent protein kinase 1 (Plasmodium falciparum (isolate 3D7)) (UniProt P62344). Kind of assay: PfCDPK1 kinase inhibitors, biochemical, TCAMS library (AID 1159585; cut-off not given, nearly all actives have IC50 up to about 0.98 µM;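 note: inhibitors leave more ATP so luminescence rises with inhibition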). The settings on record: recombinant PfCDPK1, Kinase-Glo ATP depletion luminescence.
Assay [6] deals with Plasmodium falciparum protein kinase 6 (PK6, PF3D7_1337100) (UniProt Q8IDW1). In words: PfPK6 kinase inhibitors, biochemical, TCAMS library (AID 1159586). The settings on record: recombinant PfPK6, Kinase-Glo ATP depletion luminescence. (In general: In Kinase-Glo more light means more ATP remaining.)
Assay [7] has as its target Protein kinase 7 (PK7), Plasmodium falciparum 3D7 (PF3D7_0213400) (UniProt Q7YTF7). In words: inhibition of Plasmodium PK7 catalytic activity – biochemical, TCAMS antimalarial set, Kinase-Glo luminescence (AID 1159587). Particulars: recombinant PfPK7, Kinase-Glo ATP depletion luminescence.
Assay [8] has as its target Calcium-dependent protein kinase 4 (Plasmodium falciparum (isolate 3D7)) (UniProt Q8IBS5). In words: PfCDPK4 kinase inhibitors, biochemical, TCAMS library (AID 1159588; cut-off not given, nearly all actives have IC50 up to about 0.91 µM). The settings on record: recombinant PfCDPK4, Kinase-Glo ATP depletion luminescence.

Unmarked numbers belong to inactive results. For some of these results: Results with a measured potency or affinity are listed apart. Activity calls are given as the source filed them. Unless noted, the rule behind the calls is not given here.

Sequence of L-lactate dehydrogenase (Plasmodium falciparum (isolate CDC / Honduras)) (Q27743 whole entry, looked up): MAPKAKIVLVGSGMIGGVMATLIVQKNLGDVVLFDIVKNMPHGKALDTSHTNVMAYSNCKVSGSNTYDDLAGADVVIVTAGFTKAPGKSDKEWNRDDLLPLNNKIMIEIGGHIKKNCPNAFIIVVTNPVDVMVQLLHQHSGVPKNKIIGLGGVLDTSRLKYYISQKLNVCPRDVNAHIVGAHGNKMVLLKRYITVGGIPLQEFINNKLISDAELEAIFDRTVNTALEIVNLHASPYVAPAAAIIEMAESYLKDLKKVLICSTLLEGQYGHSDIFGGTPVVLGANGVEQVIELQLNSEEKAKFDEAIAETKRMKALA
Sequence of Protein kinase 7 (PK7), Plasmodium falciparum 3D7 (PF3D7_0213400) (Q7YTF7 1-343): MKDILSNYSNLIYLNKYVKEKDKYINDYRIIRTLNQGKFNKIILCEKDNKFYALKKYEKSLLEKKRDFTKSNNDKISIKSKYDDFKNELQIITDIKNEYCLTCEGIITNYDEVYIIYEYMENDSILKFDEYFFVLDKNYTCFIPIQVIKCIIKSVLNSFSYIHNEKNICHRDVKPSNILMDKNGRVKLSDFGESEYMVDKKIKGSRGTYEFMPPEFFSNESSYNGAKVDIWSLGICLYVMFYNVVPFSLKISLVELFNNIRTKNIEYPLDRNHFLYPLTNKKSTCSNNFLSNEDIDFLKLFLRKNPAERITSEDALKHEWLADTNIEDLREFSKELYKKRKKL
Sequence of Calcium-dependent protein kinase 4 (Plasmodium falciparum (isolate 3D7)) (Q8IBS5 whole entry, looked up): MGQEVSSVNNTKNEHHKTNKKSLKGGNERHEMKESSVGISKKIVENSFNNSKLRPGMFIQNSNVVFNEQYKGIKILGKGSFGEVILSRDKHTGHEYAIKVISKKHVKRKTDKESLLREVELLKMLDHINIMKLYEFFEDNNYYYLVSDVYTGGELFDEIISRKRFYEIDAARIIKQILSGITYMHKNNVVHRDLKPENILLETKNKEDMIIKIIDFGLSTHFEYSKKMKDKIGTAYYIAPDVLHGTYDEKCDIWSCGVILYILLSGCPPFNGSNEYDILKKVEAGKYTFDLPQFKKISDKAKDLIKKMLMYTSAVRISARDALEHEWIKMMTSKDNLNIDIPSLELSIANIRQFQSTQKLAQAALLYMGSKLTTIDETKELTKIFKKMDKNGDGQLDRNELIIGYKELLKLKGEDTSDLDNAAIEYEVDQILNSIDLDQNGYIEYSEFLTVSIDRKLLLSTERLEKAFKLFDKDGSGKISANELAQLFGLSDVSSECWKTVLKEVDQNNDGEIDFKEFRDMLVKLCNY
Sequence of Plasmodium falciparum protein kinase 6 (PK6, PF3D7_1337100) (Q8IDW1 1-305): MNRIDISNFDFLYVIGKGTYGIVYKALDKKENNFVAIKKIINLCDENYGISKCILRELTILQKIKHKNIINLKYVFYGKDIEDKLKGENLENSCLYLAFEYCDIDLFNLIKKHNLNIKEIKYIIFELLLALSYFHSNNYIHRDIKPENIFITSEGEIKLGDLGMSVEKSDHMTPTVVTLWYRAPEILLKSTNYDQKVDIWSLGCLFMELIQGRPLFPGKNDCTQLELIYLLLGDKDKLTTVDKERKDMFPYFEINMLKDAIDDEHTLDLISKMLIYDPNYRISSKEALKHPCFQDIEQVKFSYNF
Sequence of Calcium-dependent protein kinase 1 (Plasmodium falciparum (isolate 3D7)) (P62344 whole entry, looked up): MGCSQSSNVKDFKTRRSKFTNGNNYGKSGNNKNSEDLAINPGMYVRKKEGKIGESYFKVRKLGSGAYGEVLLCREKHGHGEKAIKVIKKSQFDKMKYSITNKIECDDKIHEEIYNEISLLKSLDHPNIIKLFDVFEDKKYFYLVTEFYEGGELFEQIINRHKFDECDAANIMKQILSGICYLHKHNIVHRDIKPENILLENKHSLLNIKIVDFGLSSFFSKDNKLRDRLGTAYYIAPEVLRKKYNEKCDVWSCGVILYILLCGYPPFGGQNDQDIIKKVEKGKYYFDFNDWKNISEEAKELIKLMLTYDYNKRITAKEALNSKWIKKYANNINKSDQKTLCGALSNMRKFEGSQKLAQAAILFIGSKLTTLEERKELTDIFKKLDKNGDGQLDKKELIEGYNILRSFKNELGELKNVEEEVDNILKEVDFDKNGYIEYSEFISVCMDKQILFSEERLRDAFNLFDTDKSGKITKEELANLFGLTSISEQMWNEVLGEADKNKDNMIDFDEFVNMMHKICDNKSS

Regarding `COc1cccc(CNC(=O)c2cc(CNCc3ccccc3)ccc2-c2cccc(CNCc3ccc(-c4ccccc4)cc3)c2)c1`, the growth inhibition in assay [1] was 15%; in assay [4], 95% (active). In addition, the figures for the inhibition in assay [2] and in assay [3] were 22% and 8%, respectively. Also, the result in assay [5], in assay [6], in assay [7] and in assay [8] was inactive.
For the compound `Cc1ccc(CNc2cc(C(F)(F)F)nc(-c3ccc(S(C)(=O)=O)cc3)n2)cc1`, the growth inhibition was 72% (active) in assay [1] and 89% (active) in assay [4]. Further, the inhibition in assay [2] was 2%; in assay [3], -4%. Further, the outcome in assay [5], in assay [6], in assay [7] and in assay [8] was inactive.
As to `Nc1nc(N)c2c(Oc3cccc4ccccc34)cccc2n1`, the growth inhibition is 10% in assay [1] and 96% (active) in assay [4]. In addition, the inhibition was 42% in assay [2] and 6% in assay [3]. For the same compound, the result in assay [5], in assay [6], in assay [7] and in assay [8] was inactive.
Consider `CCCN1CCN(c2ccccc2NS(=O)(=O)c2ccc(C(=O)Nc3ccc(Cl)cc3)cc2)CC1`, for which the growth inhibition in assay [1] was 9%; in assay [4] it was 84% (active). The values for the inhibition in assay [2] and in assay [3] were 17% and -2%, respectively. In addition, the result in assay [5], in assay [6], in assay [7] and in assay [8] was inactive.
For `CC(C)CCN(Cc1cncn1Cc1ccccc1F)C(=O)c1cncc(-c2ccccc2)c1`, the growth inhibition in assay [1] is 3%; in assay [4] it was 96% (active). The inhibition is 1% in assay [2] and -5% in assay [3]. The result in assay [5], in assay [6], in assay [7] and in assay [8] was inactive.
Take `Cc1cc(NC2CCN(CC3CCCCC3)C2)nc(Nc2ccc(Cl)cc2)n1` (stereo not given): the growth inhibition in assay [1] was 83% (active); in assay [4] it was 98% (active). Also, the inhibition was 26% in assay [2] and -2% in assay [3]. Further, the result in assay [5], in assay [6], in assay [7] and in assay [8] was inactive.
As for `COc1cc(OC)c2c(c1Cl)O[C@]1(C2=O)C(=O)C(Cc2ccccc2)(Cc2ccccc2)C(=O)C[C@H]1C`, the growth inhibition in assay [1] was 45%; in assay [4] it was 90% (active). Besides, the inhibition is -12% in assay [2] and -3% in assay [3]. For the same compound, the outcome in assay [5], in assay [6], in assay [7] and in assay [8] was inactive.
On to `Cc1ccc(Nc2nc(C)cc(Nc3cccc(NS(C)(=O)=O)c3)n2)cc1`, for which the growth inhibition in assay [1] is 8%; in assay [4], 96% (active). Moreover, the inhibition in assay [2] is -3%; in assay [3], 0%. The outcome in assay [5], in assay [6], in assay [7] and in assay [8] was inactive.
On to `CC(C)OC(=O)c1ccc(NC(=O)N[C@@H](Cc2ccc(O)cc2)C(=O)NC2CCC(CCN3[C@@H]4CC[C@H]3c3ccccc34)CC2)cc1` (stereo not given in full), for which the growth inhibition in assay [1] was 67% (active); in assay [4], 95% (active). The inhibition in assay [2] and in assay [3] was 3% in each case. The outcome in assay [5], in assay [6], in assay [7] and in assay [8] was inactive.
Take `Cc1cccc2[nH]c(-c3ccc(-c4ccc(CN5CCN(CCN6CCOCC6)CC5)cc4)cc3)nc12`: the growth inhibition in assay [1] was 74% (active); in assay [4], 98% (active). The values for the inhibition in assay [2] and in assay [3] were 49% and -1%, respectively. Besides, the result in assay [5], in assay [6], in assay [7] and in assay [8] was inactive.
As for `O[C@@H](c1ccccc1)[C@@H]1CN(CCc2ccccc2)CC[C@@]1(O)c1ccccc1`, the values for the growth inhibition in assay [1] and in assay [4] were 92% (active) and 97% (active), respectively. For the same compound, the inhibition in assay [2] and in assay [3] was -2% in each case. For the same compound, the outcome in assay [5], in assay [6], in assay [7] and in assay [8] was inactive.
On to `CC(C)(C)c1cc2cc(Nc3ccnc4cc(-c5nccs5)ccc34)ccc2[nH]1`, for which the growth inhibition in assay [1] is 97% (active); in assay [4] it was 101% (active). The inhibition in assay [2] was 5%; in assay [3], -1%. Besides, the outcome in assay [5], in assay [6], in assay [7] and in assay [8] was inactive.
`Cc1ccc(-n2ncc(C(=O)Nc3cc(Cl)cc(Cl)c3)c2C2CCNCC2)cc1C`: the growth inhibition in assay [1] is 77% (active); in assay [4] it was 100% (active). Also, the values for the inhibition in assay [2] and in assay [3] were 65% (active) and -7%, respectively. In addition, the result in assay [5], in assay [6], in assay [7] and in assay [8] was inactive.
For the compound `CCOc1cc(C)ccc1NC1CCN(CCCCNC(=O)c2ccc(NC(=O)c3ccc(Cl)cc3)cc2)CC1`, the growth inhibition in assay [1] was 70% (active); in assay [4], 101% (active). Besides, the inhibition in assay [2] is 17%; in assay [3], -2%. Besides, the result in assay [5], in assay [6], in assay [7] and in assay [8] was inactive.
With `O=C(NOCc1ccccc1)c1cc(Cl)ccc1O`, the growth inhibition in assay [1] is -1%; in assay [4], 83% (active). The inhibition in assay [2] is 2%; in assay [3] it was 5%. Also, the result in assay [5], in assay [6], in assay [7] and in assay [8] was inactive.
With `O=C(Nc1cccc(-c2ccc(-c3nc4ccccc4[nH]3)cc2)c1)c1ccncc1`, the growth inhibition was 58% (active) in assay [1] and 100% (active) in assay [4]. The inhibition was 30% in assay [2] and -1% in assay [3]. Further, the outcome in assay [5], in assay [6], in assay [7] and in assay [8] was inactive.
As to `FC(F)(F)c1ccc2nc(-c3ccc(-c4ccc(CN5CCN(c6cnccn6)CC5)cc4)cc3)[nH]c2c1`, the growth inhibition is 50% (active) in assay [1] and 99% (active) in assay [4]. The inhibition in assay [2] is 21%; in assay [3], -7%. Further, the outcome in assay [5], in assay [6], in assay [7] and in assay [8] was inactive.
For `NC(=NCCc1ccc(Cl)cc1)c1ccc(Cl)c(Cl)c1`, the results for the growth inhibition in assay [1] and in assay [4] were 42% and 100% (active), respectively. In addition, the inhibition is 43% in assay [2] and -1% in assay [3]. For the same compound, the result in assay [5], in assay [6], in assay [7] and in assay [8] was inactive.
Regarding `O=C(C=Cc1ccc(Cl)c(Cl)c1)NCCCCCN1CCCC(CCCNS(=O)(=O)c2cccc3cccnc23)C1` (stereo not given), the values for the growth inhibition in assay [1] and in assay [4] were 16% and 96% (active), respectively. Also, the inhibition in assay [2] was 37%; in assay [3], 2%. Besides, the outcome in assay [5], in assay [6], in assay [7] and in assay [8] was inactive.
In the case of `C=C1N(C)c2cc([N+](=O)[O-])c(N)cc2C1(C)C`, the growth inhibition is 83% (active) in assay [1] and 98% (active) in assay [4]. Also, the inhibition in assay [2] was 22%; in assay [3], -2%. The outcome in assay [5], in assay [6], in assay [7] and in assay [8] was inactive.
